According to the supplement of paper PMC11732987, “Enantioselective OTUD7B fragment discovery through chemoproteomics screening and high-throughput optimisation” (Communications Chemistry, 2025):

How the values were obtained:
Experiment in all cases: log2 ratio of Biotin-Ahx-Ub-VS probe labelling (fragment/DMSO); higher = less target engagement (more negative = stronger competition), active = hit call of the paper (q ≤ 0.05, log2 ratio ≤ -1)
Settings in all cases: compound concentration: 200 uM; treatment time: 3 h
ALG13 = target: T1, ALG13 (UniProt Q9NP73)
T1 sequence (whole entry): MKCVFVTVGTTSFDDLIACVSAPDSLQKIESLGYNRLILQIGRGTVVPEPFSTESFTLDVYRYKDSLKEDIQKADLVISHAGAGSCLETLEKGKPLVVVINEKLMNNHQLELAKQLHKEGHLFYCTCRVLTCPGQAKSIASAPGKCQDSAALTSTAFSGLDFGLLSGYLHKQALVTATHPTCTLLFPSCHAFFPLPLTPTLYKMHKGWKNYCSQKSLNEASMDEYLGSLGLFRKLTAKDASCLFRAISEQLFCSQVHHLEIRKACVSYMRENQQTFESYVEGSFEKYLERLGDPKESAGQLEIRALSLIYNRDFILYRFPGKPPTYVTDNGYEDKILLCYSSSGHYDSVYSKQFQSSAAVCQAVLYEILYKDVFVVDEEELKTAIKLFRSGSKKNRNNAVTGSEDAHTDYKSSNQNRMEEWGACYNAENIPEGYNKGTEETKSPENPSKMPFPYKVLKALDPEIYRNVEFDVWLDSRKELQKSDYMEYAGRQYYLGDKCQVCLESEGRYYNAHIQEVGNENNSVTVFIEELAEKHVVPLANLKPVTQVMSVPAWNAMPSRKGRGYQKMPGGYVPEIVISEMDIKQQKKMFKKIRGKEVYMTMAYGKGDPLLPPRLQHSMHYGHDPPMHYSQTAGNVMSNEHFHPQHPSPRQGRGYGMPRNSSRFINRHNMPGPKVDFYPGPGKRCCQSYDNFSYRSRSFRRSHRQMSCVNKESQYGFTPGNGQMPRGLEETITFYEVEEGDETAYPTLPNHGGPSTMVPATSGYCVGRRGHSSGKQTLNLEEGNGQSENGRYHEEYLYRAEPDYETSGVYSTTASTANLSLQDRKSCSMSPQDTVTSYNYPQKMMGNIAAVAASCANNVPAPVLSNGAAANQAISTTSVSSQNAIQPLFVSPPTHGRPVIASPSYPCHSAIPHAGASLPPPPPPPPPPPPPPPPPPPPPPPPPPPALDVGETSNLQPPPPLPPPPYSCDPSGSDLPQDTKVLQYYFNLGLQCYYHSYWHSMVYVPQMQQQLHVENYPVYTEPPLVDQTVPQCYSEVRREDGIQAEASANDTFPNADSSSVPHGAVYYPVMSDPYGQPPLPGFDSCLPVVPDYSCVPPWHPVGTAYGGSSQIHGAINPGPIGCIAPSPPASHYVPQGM
Outline: (§1)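 HEK293T lysate, 495 µg per sample in Tris/CHAPS/IGEPAL buffer with protease inhibitors, was treated in triplicate with fragment at 200 µM or vehicle for 3 h and then with Biotin-Ahx-Ub-VS at 0.5 µM final for 1 h. Labelled DUBs were NeutrAvidin-enriched, digested with LysC and trypsin, and run by diaPASEF LC-MS/MS. Spectronaut label-free quantities were global-median-normalised, and values are average log2 fragment/vehicle ratios by unpaired t-test on proteins with ≥2 unique peptides.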

ATXN3 = ATXN3 (UniProt P54252)
Outline: as §1

BAP1 = target: T2, BAP1 (UniProt Q92560)
T2 sequence (whole entry): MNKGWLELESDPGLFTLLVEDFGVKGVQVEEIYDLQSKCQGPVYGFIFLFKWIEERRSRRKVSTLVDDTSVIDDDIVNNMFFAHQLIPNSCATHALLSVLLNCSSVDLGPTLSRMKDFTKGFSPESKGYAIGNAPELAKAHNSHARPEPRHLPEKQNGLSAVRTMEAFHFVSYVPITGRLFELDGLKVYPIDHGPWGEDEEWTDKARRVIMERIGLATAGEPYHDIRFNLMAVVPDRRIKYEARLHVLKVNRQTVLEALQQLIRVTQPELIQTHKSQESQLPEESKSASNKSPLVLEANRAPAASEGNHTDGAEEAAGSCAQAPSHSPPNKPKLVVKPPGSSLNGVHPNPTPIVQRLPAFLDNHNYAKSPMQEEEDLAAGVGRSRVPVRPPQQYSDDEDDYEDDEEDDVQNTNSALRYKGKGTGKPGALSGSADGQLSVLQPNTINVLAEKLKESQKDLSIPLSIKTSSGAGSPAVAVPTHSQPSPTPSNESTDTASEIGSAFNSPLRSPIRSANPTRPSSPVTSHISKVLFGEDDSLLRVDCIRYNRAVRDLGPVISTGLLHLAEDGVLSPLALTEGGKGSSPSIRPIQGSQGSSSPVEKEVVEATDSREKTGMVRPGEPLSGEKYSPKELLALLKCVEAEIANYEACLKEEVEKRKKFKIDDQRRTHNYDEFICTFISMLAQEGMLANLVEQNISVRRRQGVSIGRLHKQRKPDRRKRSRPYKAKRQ
Outline: as §1

EIF3F = EIF3F (UniProt O00303)
Outline: as §1

EIF3H = EIF3H (UniProt O15372)
Outline: as §1

FAM105A = target: T3, FAM105A (UniProt Q9NUU6)
T3 sequence (whole entry): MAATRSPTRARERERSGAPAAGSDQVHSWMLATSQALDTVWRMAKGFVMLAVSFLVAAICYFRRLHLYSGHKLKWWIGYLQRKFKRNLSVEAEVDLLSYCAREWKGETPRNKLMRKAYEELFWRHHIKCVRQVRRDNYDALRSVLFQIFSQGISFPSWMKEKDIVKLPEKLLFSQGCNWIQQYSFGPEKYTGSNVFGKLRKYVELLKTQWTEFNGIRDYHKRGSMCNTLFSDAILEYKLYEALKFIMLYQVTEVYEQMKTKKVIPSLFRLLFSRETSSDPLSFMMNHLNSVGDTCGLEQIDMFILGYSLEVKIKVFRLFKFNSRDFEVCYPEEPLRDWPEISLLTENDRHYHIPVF
Outline: as §1

OTUB1 = OTUB1 (UniProt Q96FW1)
Outline: as §1

OTUD4 = target: T4, OTUD4 (UniProt Q01804)
T4 sequence (whole entry): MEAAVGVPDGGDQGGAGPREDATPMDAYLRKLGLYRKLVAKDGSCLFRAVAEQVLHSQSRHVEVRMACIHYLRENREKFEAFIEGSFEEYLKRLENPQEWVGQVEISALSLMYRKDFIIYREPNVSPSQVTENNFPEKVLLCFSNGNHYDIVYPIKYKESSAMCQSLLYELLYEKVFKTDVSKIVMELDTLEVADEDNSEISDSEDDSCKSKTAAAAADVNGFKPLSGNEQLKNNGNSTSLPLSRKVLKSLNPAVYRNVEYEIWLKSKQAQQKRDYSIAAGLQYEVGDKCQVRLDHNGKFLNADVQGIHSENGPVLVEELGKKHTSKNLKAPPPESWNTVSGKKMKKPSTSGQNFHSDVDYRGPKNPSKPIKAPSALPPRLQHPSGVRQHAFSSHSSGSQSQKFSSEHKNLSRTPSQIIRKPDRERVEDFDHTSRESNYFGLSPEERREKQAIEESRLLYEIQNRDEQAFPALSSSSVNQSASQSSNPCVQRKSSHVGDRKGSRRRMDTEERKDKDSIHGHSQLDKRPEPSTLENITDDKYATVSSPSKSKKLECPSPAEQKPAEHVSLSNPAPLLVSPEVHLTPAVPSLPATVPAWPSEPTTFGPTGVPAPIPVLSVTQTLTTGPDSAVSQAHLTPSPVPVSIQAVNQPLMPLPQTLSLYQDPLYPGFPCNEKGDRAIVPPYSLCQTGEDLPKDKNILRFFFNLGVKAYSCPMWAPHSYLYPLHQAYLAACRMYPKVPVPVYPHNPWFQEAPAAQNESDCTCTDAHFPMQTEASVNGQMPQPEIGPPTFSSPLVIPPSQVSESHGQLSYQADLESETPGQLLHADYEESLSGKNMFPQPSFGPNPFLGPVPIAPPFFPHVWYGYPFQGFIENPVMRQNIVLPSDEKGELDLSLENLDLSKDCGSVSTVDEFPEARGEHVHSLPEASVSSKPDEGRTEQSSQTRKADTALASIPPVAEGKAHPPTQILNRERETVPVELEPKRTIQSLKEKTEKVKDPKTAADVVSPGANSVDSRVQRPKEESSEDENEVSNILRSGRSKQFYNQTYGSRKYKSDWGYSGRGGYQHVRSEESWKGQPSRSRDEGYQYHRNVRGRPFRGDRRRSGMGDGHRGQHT
Outline: as §1

OTUD5 = target: T5, OTUD5 (UniProt Q96G74)
T5 sequence (whole entry): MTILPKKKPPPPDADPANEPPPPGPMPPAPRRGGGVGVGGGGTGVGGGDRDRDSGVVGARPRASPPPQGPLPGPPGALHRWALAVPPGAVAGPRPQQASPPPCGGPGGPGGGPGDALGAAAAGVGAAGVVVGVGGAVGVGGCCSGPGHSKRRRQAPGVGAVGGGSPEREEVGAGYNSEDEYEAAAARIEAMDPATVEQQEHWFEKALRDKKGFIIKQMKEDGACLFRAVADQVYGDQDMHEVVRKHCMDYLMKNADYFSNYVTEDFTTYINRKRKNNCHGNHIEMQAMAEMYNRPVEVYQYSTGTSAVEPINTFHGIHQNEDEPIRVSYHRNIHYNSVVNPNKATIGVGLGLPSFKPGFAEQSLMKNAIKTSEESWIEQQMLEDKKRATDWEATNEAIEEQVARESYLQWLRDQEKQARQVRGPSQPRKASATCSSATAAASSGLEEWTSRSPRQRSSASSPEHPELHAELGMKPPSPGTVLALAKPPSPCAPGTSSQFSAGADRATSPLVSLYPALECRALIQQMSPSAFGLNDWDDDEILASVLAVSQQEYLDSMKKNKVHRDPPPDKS
Outline: as §1

Measured: log2 ratio of Biotin-Ahx-Ub-VS probe labelling

ATXN3, sequence (P54252 whole entry): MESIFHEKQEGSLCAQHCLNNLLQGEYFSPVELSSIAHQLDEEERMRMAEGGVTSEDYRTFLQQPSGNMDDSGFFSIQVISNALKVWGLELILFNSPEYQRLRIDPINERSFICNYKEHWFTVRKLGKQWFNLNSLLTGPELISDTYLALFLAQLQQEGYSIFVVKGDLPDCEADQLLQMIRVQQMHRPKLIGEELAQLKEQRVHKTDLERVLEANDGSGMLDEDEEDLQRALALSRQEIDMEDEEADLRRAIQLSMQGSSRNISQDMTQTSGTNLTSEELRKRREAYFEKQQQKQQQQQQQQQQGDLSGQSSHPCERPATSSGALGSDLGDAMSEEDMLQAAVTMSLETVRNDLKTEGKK
OTUB1, sequence (Q96FW1 whole entry): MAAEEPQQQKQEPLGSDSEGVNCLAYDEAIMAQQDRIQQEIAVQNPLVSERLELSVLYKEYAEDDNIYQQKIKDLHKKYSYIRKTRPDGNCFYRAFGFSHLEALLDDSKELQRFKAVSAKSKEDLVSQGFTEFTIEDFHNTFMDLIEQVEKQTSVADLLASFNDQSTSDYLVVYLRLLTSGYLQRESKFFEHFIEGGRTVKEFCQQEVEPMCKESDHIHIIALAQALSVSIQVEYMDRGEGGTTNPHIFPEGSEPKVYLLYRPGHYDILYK
EIF3F, sequence (O00303 whole entry): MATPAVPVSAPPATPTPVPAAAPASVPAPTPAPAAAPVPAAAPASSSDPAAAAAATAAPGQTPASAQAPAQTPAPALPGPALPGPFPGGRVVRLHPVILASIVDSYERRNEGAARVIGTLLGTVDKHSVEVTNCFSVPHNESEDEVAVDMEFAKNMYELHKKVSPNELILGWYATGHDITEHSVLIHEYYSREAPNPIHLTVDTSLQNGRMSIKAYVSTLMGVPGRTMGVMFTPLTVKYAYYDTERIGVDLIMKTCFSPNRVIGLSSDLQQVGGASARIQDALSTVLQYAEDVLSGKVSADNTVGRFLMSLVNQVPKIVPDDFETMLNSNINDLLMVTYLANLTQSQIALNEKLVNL
EIF3H, sequence (O15372 whole entry): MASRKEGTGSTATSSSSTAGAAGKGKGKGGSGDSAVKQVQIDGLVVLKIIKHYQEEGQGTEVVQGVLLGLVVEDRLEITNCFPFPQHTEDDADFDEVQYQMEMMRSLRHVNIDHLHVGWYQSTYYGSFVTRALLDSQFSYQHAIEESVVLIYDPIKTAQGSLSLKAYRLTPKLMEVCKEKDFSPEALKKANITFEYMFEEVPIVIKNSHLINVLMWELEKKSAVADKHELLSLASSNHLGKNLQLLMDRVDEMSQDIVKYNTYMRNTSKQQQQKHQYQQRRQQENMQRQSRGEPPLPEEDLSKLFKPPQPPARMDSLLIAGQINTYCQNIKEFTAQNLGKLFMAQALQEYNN

O=C(CCl)N(C1CCCC1)C1CCS(=O)(=O)C1 (centres undefined)
inactive: ALG13 0.338 | ATXN3 -0.109 | BAP1 -0.0673 | EIF3F -0.335 | EIF3H 0.00604 | FAM105A 0.169 | OTUB1 -0.343 | OTUD4 0.0168 | OTUD5 -0.379
